# Shown are actives, neighbours in structure and some others; about 2.6% of the full set was active somewhere.
# BRCA1 expr up – BRCA1 expression activation; MCF7-BRCA1-FFLuc reporter, luminescence, 48 h; response scale: scaled: vehicle 0%, 10 µM genistein 100%; Potency, µM (top dose mostly 46.1 µM), for the others: at the top dose activation, actives largely listed as activators; 380,000 compounds, 1.1% hits; AID 624202; also: nearly all actives have a fitted effect of over 80% in size
#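 48 h compound treatment of MCF7-BRCA1-FFLuc cells (phenol-red free MEM, 37 °C), then 15 min with luciferase substrate and luminescence imaging.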
# GLP1R inv ag – inverse agonists of human GLP-1 receptor; 410,000 compounds, 1.6% hits; Potency, µM (doses to about 38.3 µM), for the others: at the highest dose activity change, negative = inhibition, usual class: inhibitors; AID 624417; HEK293 GLP-1R CRE-luciferase, luminescence, 24 h; GLP-1R form is constitutively active; P43220; also: % is scaled to controls: 0 for no effect and ±100 for the full control effect; nearly all actives have a fitted effect of over 55% in size
# Target sequence (P43220 whole entry, looked up): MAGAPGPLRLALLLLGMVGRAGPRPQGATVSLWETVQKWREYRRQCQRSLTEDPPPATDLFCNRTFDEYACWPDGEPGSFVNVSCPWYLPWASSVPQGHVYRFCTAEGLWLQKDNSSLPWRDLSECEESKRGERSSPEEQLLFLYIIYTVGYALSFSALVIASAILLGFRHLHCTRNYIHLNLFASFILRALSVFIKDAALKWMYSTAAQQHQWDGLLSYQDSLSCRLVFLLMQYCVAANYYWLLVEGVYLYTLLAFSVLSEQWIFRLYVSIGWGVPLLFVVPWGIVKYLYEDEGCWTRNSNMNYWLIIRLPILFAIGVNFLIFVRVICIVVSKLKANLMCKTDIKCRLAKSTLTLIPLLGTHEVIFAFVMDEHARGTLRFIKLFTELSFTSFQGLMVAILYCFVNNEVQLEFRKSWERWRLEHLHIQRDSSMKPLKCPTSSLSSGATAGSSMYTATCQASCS
#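 GLP-1R inverse agonism mode: basal reporter luminescence in engineered HEK293 cells measured after one day of compound exposure at 37 deg C, with a 12 min room-temperature detection step.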
# GLP1R cytotox – cytotoxicity counter-screen for GLP-1 receptor inverse agonists. HEK293 cAMP-luciferase reporter cells, luminescence, 24 h. Potency, µM (series often up to 38.3 µM), inactives show at the top dose activity change, negative = inhibition, hits mostly inhibitors. 410,000 compounds, 0.13% hits. AID 624418;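 also: loss of luciferase light is scored as toxicity; % is scaled to controls: 0 for no effect and ±100 for the full control effect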
#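 A 23 nL compound transfer followed 12 hours of cell culture at 37 deg C; exposure then lasted 24 hr. Luciferase assay detection reagent was dispensed and plates read for luminescence after a 12 min room-temperature wait.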
# GLP-1R agonist – activates the human GLP-1 receptor; P43220; HEK293 GLP-1R CRE-luciferase, luminescence, 4-6 h; cells express a hypersensitive GLP-1R form; Potency, µM (series often up to 45.6 µM), for the others: at the top dose activation, hits mostly activators; 380,000 compounds, 0.007% hits; also: % of control where 0% means no effect
# The depositor's hits bear a star; ? = inconclusive; / = no result given. Calls follow the shape of the dose curve; as a rule, active = well fitted curve in the direction sought with a large enough effect; inconclusive = small, poorly fitted or top-dose-only effect, or another doubt; inactive = no such curve, though single readings can be large; an effect the other way counts as inactive or inconclusive. Potency is read from the fitted curve at half-maximal effect.
SMILES,BRCA1 expr up,GLP1R inv ag,GLP1R cytotox,GLP-1R agonist
COc1cccc(CNC(=O)CN(c2ccc(C(C)C)cc2)S(=O)(=O)c2c(C)noc2C)c1,-10%,-11%,-6%,0%
COc1ccc(CCN2C(=O)N(c3ccc(C)cc3)C(=O)C2CC(=O)Nc2ccc(F)cc2)cc1 (centres undefined),-8%,7.9µM*,-18%,-2%
CCOC(=O)CC(=O)CSc1nc2c(C)c(C)ccc2cc1C,2%,?,-6%,4%
FC(F)(F)c1ccc(C2[C@H]3CN(Cc4ccc(-c5ccccc5)cc4)[C@H](c4ccccc4)C34CC2(c2cccnc2)C4)cc1 (some centres undefined),35%,1%,9%,-5%
COc1ccc(-c2[nH]c3ccccc3c2SCCNC(=O)c2cc3ccccc3oc2=O)cc1,-53%,?,-16%,-2%
CCCn1c(N)cc(=O)n(CCC)c1=O,-2%,5%,1%,-3%
CCN1CCN(c2ccc(S(=O)(=O)N3CCCCC3)cc2NC(=O)/C=C/c2ccc(OC(F)F)cc2)CC1,-87%,7.1µM*,?,-1%
CC(C)COc1ccc(-c2nnn(CC(=O)N3CCCC3)n2)cc1,10µM*,5%,-6%,0%
CCc1ccc(OCC(=O)O/N=C(\N)c2ccccn2)cc1,?,?,-41%,0%
CCC(=O)C1CCCN(C(=O)CCc2nnc(-c3ccc(C(C)=O)s3)o2)C1 (centres undefined),13µM*,31%,7%,6%
COc1ccc(N2CCN(C(CNC(=O)C(=O)NCc3ccc(C)cc3)c3cccnc3)CC2)cc1 (centres undefined),/,4%,-12%,/
COc1ccc(OC)c(S(=O)(=O)N2CCC(C(=O)Nc3cccc(C(F)(F)F)c3)CC2)c1,-29%,10µM*,?,-13%
CC(C)(C)c1ccc(C(=O)N2CCC(=O)N([C@H](COCc3ccccc3)Cc3ccccc3)CC2)cc1,-35%,10µM*,?,-4%
COc1ccc(Nc2cc(C)c3cc(NC(=O)COc4cccc(C)c4)ccc3n2)cc1,-32%,10µM*,-12%,-5%
CNc1nc(-c2ccc3c(c2)CCN3C(=O)CC(C)(C)C)c(C)s1,11µM*,?,0%,-2%
Nc1ccc2oc3ccccc3c2c1,3.2µM*,10%,10%,-3%
CN(CC/C=C1/c2ccccc2CSc2ccccc21)CCCO,-30%,5.6µM*,?,2%
CC(=O)c1sc(-c2ccc(Cl)cc2)cc1N,41%,4%,-8%,-7%
O=S(=O)(c1cccc(C(F)(F)F)c1)N1CCC(c2cc(-c3cccc4ccccc34)n[nH]2)CC1,-38%,8.9µM*,-3%,2%
COc1ccc(/C=C/C(=O)Nc2ccc3nc4c(c(Nc5ccc(OC)c(OC)c5)c3c2)CCCC4)cc1,/,8.9µM*,4.5µM*,/
CCCN(CCC)CCNC(=O)c1cc(Sc2ccc(Cl)cc2)nc2ccccc12,/,?,-4%,/
O=c1oc2ccccc2n1CSc1nc2ccccc2s1,13µM*,-27%,-3%,0%
Cc1ccc(S(=O)(=O)c2ccc([N+](=O)[O-])cn2)cc1,-99%,7.9µM*,?,-4%
O=C(Nc1ccccc1)N1CCCC2CCCCC21 (centres undefined),11µM*,?,-13%,-11%
O=C(NC1CCCCCCC1)c1ccc(F)cc1,2.8µM*,?,-2%,16%
SMILES,BRCA1 expr up,GLP1R inv ag,GLP1R cytotox,GLP-1R agonist
COc1ccc(N2CCC(CNC(=O)Nc3ccc(C)c(C)c3)C2)cc1 (centres undefined),-9%,6.3µM*,3%,-1%
Cn1cnc(S(=O)(=O)N2CCCCC2c2cc(C(=O)NCc3ccc(F)cc3)no2)c1 (centres undefined),3%,5%,-1%,-3%
CCOC(=O)c1ccc(NC(=O)c2ccco2)cc1,7.1µM*,9%,0%,6%
CCCCc1ccc(NC(=O)CC(C)(C)C)cc1,13µM*,11µM*,8%,12%
COc1ccc(CNc2cccnc2Cl)cc1,10µM*,15%,2%,?
Cc1ccc2nc(N3C(=O)CNC3=S)sc2c1,15%,?,?,11%
Brc1ccc(NC2=Nc3ccccc3CC2)cc1,8.9µM*,2%,51%,26%
CCN(c1ccccc1)S(=O)(=O)c1ccc(NCC2COc3ccccc3O2)nc1 (centres undefined),-69%,5µM*,-9%,5%

# Assay outcomes: PubChem BioAssay, National Center for Advancing Translational Sciences (NCATS)
